A short description of assay [1]: qHTS assay to identify small molecule antagonists of the thyroid receptor (TR) signaling pathway - cell viability counter screen (AID 743064). Further: nearly all actives have a fitted effect of over 50% in size. Further: potency means the concentration at half of the fitted maximal effect. The method, boiled down:
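GH3.TRE-Luc rat pituitary cells carrying a TRE-luciferase reporter were treated with compound plus 1 nM T3 (final) for 23.5 h at 37 °C. Viability was then read in the same wells by CellTiter-Fluor fluorescence after a further 30 min.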
A general note: In qHTS, concentration-response curves come from the screen itself.

Assay [2] is described as follows: qHTS assay to identify small molecule antagonists of the thyroid receptor (TR) signaling pathway (AID 743065). Further: nearly all actives have a fitted effect of over 55% in size. Further: potency means the concentration at half of the fitted maximal effect. A digest of the protocol: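 GH3.TRE-Luc rat pituitary cells carrying two TR response elements driving luciferase were plated for 4 h, given compound plus 1 nM T3 (final), and incubated 23.5 h at 37 C. ONE-Glo luminescence measured reporter inhibition; CellTiter-Fluor fluorescence tracked cytotoxicity.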

The subject of assay [3] is thyroid hormone receptor (rat, GH3 cells). As to the kind of experiment: qHTS assay to identify small molecule agonists of the thyroid receptor (TR) signaling pathway (AID 743066; calls by dose curve).
Assay [4] addresses Estrogen receptor (Homo sapiens) (UniProt P03372). As to the kind of experiment: qHTS assay to identify small molecule antagonists of the estrogen receptor alpha (ER-alpha) signaling pathway (AID 743069; active means well fitted curve in the direction sought with a large enough effect in the signal ratio in the repeat runs, not every such curve was filed as active; inconclusive means weak or mixed curves, or effect the other way; inactive means no such curve, though single readings can be large or run the other way; the % refers to the signal ratio; further: potency means the concentration at half of the fitted maximal effect). A digest of the protocol: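 A 17beta-estradiol challenge was applied right after compound transfer to ER-alpha-UAS-bla HEK293 cells previously kept in charcoal-stripped serum. Plates stood 18 hr at 37C and 5% CO2; fluorescence was read following 2 hr FRET substrate loading at room temperature.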

Assay [5] is described as follows: qHTS assay to identify small molecule antagonists of the estrogen receptor alpha (ER-alpha) signaling pathway - cell viability counter screen (AID 743074; calls by dose curve;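 further: HEK293 cells carrying ER-alpha-UAS-bla reporter stimulated with 17beta-estradiol; nearly all actives have a fitted effect of over 45% in size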).
The target of assay [6] is Estrogen receptor (Homo sapiens) (UniProt P03372). As to the kind of experiment: qHTS assay to identify small molecule agonists of the estrogen receptor alpha (ER-alpha) signaling pathway (AID 743075; calls by dose curve;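 further: HEK293 GripTite cells with ER-alpha and UAS-driven beta-lactamase reporter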).
Chain of Estrogen receptor (Homo sapiens) (P03372 whole entry, looked up): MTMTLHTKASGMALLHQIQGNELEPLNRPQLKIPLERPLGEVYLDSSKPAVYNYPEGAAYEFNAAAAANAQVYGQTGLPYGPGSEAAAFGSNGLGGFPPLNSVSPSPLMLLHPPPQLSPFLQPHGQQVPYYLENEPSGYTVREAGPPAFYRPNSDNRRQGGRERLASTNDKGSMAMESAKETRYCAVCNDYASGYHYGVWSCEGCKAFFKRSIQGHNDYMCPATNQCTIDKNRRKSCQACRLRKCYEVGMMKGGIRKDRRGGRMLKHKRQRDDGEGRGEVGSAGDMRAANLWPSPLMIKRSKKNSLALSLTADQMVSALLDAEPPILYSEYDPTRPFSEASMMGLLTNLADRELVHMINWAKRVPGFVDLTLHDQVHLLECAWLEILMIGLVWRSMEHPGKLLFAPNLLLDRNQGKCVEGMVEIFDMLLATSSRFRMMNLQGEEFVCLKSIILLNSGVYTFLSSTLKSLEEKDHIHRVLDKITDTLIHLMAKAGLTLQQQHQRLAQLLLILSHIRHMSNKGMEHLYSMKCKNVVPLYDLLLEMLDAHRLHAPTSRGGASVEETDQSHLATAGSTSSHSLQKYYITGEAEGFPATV
The target is the same in assay [7]. Nature of the assay: qHTS assay to identify small molecule agonists of the estrogen receptor alpha (ER-alpha) signaling pathway using the BG1 cell line (AID 743079). Further: nearly all actives have a fitted effect of over 20% in size. Further: potency means the concentration at half of the fitted maximal effect. Particulars: BG1Luc4E2 cells, ERE-luciferase agonist, 22 h; activation: at 70.3 µM (top of the series).
A short description of assay [8]: qHTS assay to identify small molecule antagonists of the estrogen receptor alpha (ER-alpha) signaling pathway using the BG1 cell line (AID 743080; calls by dose curve;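 further: BG1 cells stimulated with 17beta-estradiol alongside compound; nearly all actives have a fitted effect of over 25% in size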). The method, boiled down:
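Seeding, 24 h rest, compound transfer from DMSO, 17beta-estradiol addition, 21.5 h incubation, CellTiter-Fluor (30 min, 37 C), then ONE-Glo (30 min, room temperature): this sequence was run on BG1-Luc-4E2 reporter cells.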

The nature of assay [9]: qHTS assay to identify small molecule antagonists of the estrogen receptor alpha (ER-alpha) signaling pathway using the BG1 cell line - cell viability counter screen (AID 743081).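 Further: compound given together with 17beta-estradiol as the ER stimulus; nearly all actives have a fitted effect of over 45% in size.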
For another assay, the target named is Aromatase (Homo sapiens) (UniProt P11511). Nature of the assay: qHTS assay to identify aromatase inhibitors (AID 743083). Further: nearly all actives have a fitted effect of over 55% in size.
Chain of Aromatase (Homo sapiens) (P11511 whole entry, looked up): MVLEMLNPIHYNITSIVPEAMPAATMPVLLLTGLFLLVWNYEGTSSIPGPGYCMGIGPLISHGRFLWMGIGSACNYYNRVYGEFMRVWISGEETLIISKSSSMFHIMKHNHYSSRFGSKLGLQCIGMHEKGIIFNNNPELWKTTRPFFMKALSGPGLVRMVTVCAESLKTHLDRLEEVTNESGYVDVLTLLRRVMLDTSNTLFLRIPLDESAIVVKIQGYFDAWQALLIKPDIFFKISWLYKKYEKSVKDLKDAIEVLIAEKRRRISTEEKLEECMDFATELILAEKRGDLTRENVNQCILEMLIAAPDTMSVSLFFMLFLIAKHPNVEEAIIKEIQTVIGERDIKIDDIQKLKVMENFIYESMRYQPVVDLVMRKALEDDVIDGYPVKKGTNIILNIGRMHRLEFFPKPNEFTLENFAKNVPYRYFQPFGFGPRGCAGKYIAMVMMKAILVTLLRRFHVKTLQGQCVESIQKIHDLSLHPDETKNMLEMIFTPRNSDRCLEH

Active and inactive are the calls of the source. Unless noted, the call rests on the fitted dose curve; in most records, active means well fitted curve in the direction sought with a large enough effect in the repeat runs; inconclusive means weak or mixed curves; inactive means no such curve, though single readings can be large; an effect the other way counts as inactive or inconclusive. Positions of bridges follow the written chain, without caps; N, C: chain ends. Non-standard residues stand in square brackets, D forms with d. Residues, ends and D or L forms follow the SMILES beside them. Orn = NCCC[C@H](N)C(=O)O; Mpa = O=C(O)CCS

Consider `CN1CCN(C2=Nc3ccccc3Cc3ccccc32)CC1`, for which the values for the Potency in assay [1] and in assay [2] were 13.3 µM (active) and 23.7 µM (active), respectively. Further, the Potency entry in [3], in assay [4], in [5], in assay [6], in [7] and in assay [8] was “inactive” each time. The Potency entry (in assay [9]; with Aromatase (Homo sapiens)) was “inactive” in each case.
Consider `O=C1O[C@H]2[C@H](O)[C@@H]1OC(O)[C@H]2O` (stereo not given in full), for which the Potency result in [1], in [2], in assay [3], in assay [4], in assay [5] and in assay [6] was “inactive” each time. The Potency entry (in [8]; in assay [9]; with Aromatase (Homo sapiens)) was “inactive” throughout. In addition, the Potency in [7] is 13.3 µM (active).
Take `CC1(C)[C@@H]2CC[C@@]1(C)[C@H](OC(=O)CSC#N)C2`: the Potency entry in assay [1], in assay [2], in [3], in assay [4], in [5] and in assay [6] was “inactive” throughout. Besides, the Potency entry (in [7]; in assay [8]; in assay [9]; with Aromatase (Homo sapiens)) was “inactive” in each case.
Consider `O=C(O)[C@H]1/C(=C/CO)O[C@@H]2CC(=O)N21`, for which the Potency entry in assay [1], in [2], in assay [3], in assay [4], in [5] and in assay [6] was “inactive” throughout. The Potency entry (in assay [7]; in [8]; in assay [9]; with Aromatase (Homo sapiens)) was “inactive” each time.
For `NC(=O)OCC(O)COc1ccc(Cl)cc1` (stereo not given), the Potency result in assay [1], in assay [2], in [3], in assay [4], in assay [5] and in [6] was “inactive” throughout. The Potency entry (in [7]; in assay [8]; in assay [9]; in the assay with Aromatase (Homo sapiens)) was “inactive” each time.
For `CCCCCCCCCCCCCCCC(=O)O[C@@H]1[C@@H](O)[C@@H](O)[C@@H]([C@H](NC(=O)[C@@H]2C[C@@H](CCC)CN2C)[C@H](C)Cl)O[C@@H]1SC`, the Potency entry in assay [1], in assay [2], in assay [3], in assay [4], in assay [5] and in assay [6] was “inactive” in each case. Moreover, the Potency entry (in assay [7]; in [8]; in assay [9]; with Aromatase (Homo sapiens)) was “inactive” each time.
For the compound `CC(=O)N(CC(C)C(=O)O)c1c(I)cc(I)c(N)c1I` (stereo not given), the Potency entry in assay [1], in [2], in assay [3], in assay [4], in assay [5] and in assay [6] was “inactive” each time. For the same compound, the Potency result (in [7]; in [8]; in assay [9]; with Aromatase (Homo sapiens)) was “inactive” each time.
`O=C(O)COc1ccc(CCNS(=O)(=O)c2ccccc2)s1`: the Potency entry in assay [1], in [2], in [3], in [4], in assay [5] and in assay [6] was “inactive” each time. The Potency entry (in assay [7]; in assay [8]; in assay [9]; in the assay with Aromatase (Homo sapiens)) was “inactive” in each case.
For the compound `C=CCCCCCCCCC(=O)OC`, the Potency result in assay [1], in [2], in assay [3], in [4], in assay [5] and in assay [6] was “inactive” in each case. Besides, the Potency result (in [7]; in assay [8]; in assay [9]; with Aromatase (Homo sapiens)) was “inactive” each time.
As for `CC(C)(CO)[C@@H](O)C(=O)NCCC(=O)NCCSSCCNC(=O)CCNC(=O)[C@H](O)C(C)(C)CO`, the Potency result in assay [1], in assay [2], in assay [3], in assay [4], in assay [5] and in assay [6] was “inactive” each time. Further, the Potency entry (in assay [7]; in assay [8]; in [9]; with Aromatase (Homo sapiens)) was “inactive” in each case.
Regarding `CCOc1ccc(C[C@H]2NC(=O)CCSSC[C@@H](C(=O)N3CCC[C@H]3C(=O)N[C@@H](CCCN)C(=O)NCC(N)=O)NC(=O)[C@H](CC(N)=O)NC(=O)[C@H]([C@@H](C)O)NC(=O)[C@H]([C@@H](C)CC)NC2=O)cc1` ([Mpa][dY](Et)ITNCP[Orn]G-NH2; disulfide 1-6), the Potency entry in assay [1], in assay [2], in [3], in [4], in [5] and in [6] was “inactive” each time. Moreover, the Potency entry (in assay [7]; in assay [8]; in assay [9]; in the assay with Aromatase (Homo sapiens)) was “inactive” throughout.
Regarding `COC(=O)[C@@H](N)CS`, the Potency entry in [1], in assay [2], in assay [3], in assay [4], in assay [5] and in assay [6] was “inactive” in each case. Besides, the Potency result (in [8]; in assay [9]; with Aromatase (Homo sapiens)) was “inactive” in each case. In [7], the Potency was 26.6 µM (active).
In the case of `CO/N=C(\C(=O)N[C@@H]1C(=O)N2C(C(=O)O)=CCS[C@H]12)c1csc(N)n1`, the Potency entry in assay [1], in assay [2], in [3], in [4], in assay [5] and in assay [6] was “inactive” in each case. Also, the Potency entry (in assay [7]; in assay [8]; in assay [9]; in the assay with Aromatase (Homo sapiens)) was “inactive” each time.
Take `CC(=O)N=c1sc(S(N)(=O)=O)nn1C`: the Potency entry in [1], in assay [2], in assay [3], in assay [4], in [5] and in assay [6] was “inactive” throughout. In addition, the Potency result (in assay [7]; in [8]; in assay [9]; in the assay with Aromatase (Homo sapiens)) was “inactive” each time.
Regarding `CN[C@@H]1[C@@H](O)[C@@H](O[C@@H]2[C@@H](O)[C@H](O[C@H]3O[C@H](CN)[C@@H](O)[C@H](O)[C@H]3O)[C@@H](N)C[C@H]2NC(=O)C(O)CN)OC[C@]1(C)O` (stereo not given in full), the Potency entry in assay [1], in assay [2], in assay [3], in [4], in [5] and in assay [6] was “inactive” each time. The Potency entry (in assay [7]; in assay [8]; in [9]; with Aromatase (Homo sapiens)) was “inactive” throughout.
`CC1(C)S[C@@H]2[C@H](NC(=O)[C@H](N)c3ccccc3)C(=O)N2[C@H]1C(=O)OCOC(=O)[C@@H]1N2C(=O)C[C@H]2S(=O)(=O)C1(C)C`: the Potency entry in assay [1], in [2], in [3], in assay [5], in assay [6] and in assay [7] was “inactive” throughout. Moreover, the Potency entry (in [8]; in [9]; in the assay with Aromatase (Homo sapiens)) was “inactive” throughout. In assay [4], the Potency is 13.4 µM [inconclusive] (active).
In the case of `CN1c2c(nc(N)[nH]c2=O)NCC1CNc1ccc(C(=O)NC(CCC(=O)O)C(=O)O)cc1` (stereo not given), the Potency result in assay [1], in [2], in [3], in assay [4], in assay [5] and in [6] was “inactive” throughout. In addition, the Potency result (in assay [7]; in [8]; in [9]; with Aromatase (Homo sapiens)) was “inactive” in each case.
In the case of `CC(=O)O[C@H]1C[C@@H]2CC[C@@H]3[C@H](CC[C@@]4(C)[C@H]3C[C@H](N3CC[N+](C)(C)CC3)[C@@H]4OC(C)=O)[C@@]2(C)C[C@@H]1N1CC[N+](C)(C)CC1`, the Potency entry in [1], in assay [2], in assay [3], in assay [4], in assay [5] and in assay [6] was “inactive” in each case. Also, the Potency entry (in [7]; in assay [8]; in assay [9]; in the assay with Aromatase (Homo sapiens)) was “inactive” throughout.
Take `CCOC(=O)[C@@H](N)CS`: the Potency entry in [1], in assay [2], in assay [3], in [4], in assay [5] and in assay [6] was “inactive” in each case. Further, the Potency entry (in assay [8]; in assay [9]; in the assay with Aromatase (Homo sapiens)) was “inactive” throughout. Besides, the Potency in [7] is 29.8 µM (active).
With `Cc1nc(NS(=O)(=O)c2ccc(N)cc2)nc(C)c1Br`, the Potency entry in [1], in [2], in [3], in assay [4], in [5] and in assay [6] was “inactive” in each case. Further, the Potency entry (in [7]; in assay [8]; in assay [9]; with Aromatase (Homo sapiens)) was “inactive” each time.

Source of the values: PubChem BioAssay (Tox21).
